Experimental data reported in PubChem BioAssay (NCI).
The panel holds about 79,000 compounds, 15% with a hit somewhere; the sample as a whole holds those more often. Activity calls are given as the source filed them. No stated cut-off is given here; in the data, active means growth inhibition above about 70%; inactive means the rest.

Tests used:
[1] = NCI Yeast Anticancer Drug Screen. Data for the mec2-1 strain (AID 157); conditions: S. cerevisiae mec2-1 strain, active compounds read high
Summary of the method: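 Each compound was tested on mec2-1 yeast, a strain altered in DNA damage repair or cell cycle control. Growth inhibition is reported relative to vehicle.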

[2] = NCI Yeast Anticancer Drug Screen. Data for the rad14 strain (AID 159);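 further: 0% = growth of vehicle-treated control cultures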; conditions: S. cerevisiae rad14 strain growth inhibition, active compounds read high
Summary of the method: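 Compound-treated yeast with a defined DNA-repair lesion; growth inhibition normalised to vehicle-treated cultures.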

[3] = NCI Yeast Anticancer Drug Screen. Data for the sgs1 mgt1 strain (AID 161);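 further: 0% = growth of cultures given vehicle only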; conditions: S. cerevisiae sgs1 mgt1 strain, active compounds read high
Summary of the method: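 Test agents were incubated with a DNA-repair-mutant yeast strain. Growth was then read and compared against vehicle-treated controls.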

[4] = NCI Yeast Anticancer Drug Screen. Data for the CLN2oe strain (AID 163);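 further: 0% = growth of vehicle-only control cultures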; conditions: S. cerevisiae CLN2oe strain, active compounds read high
Summary of the method: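 First, the altered yeast strain was treated with each compound; second, its growth was measured; finally, inhibition was derived by comparison with vehicle controls.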

[5] = NCI Yeast Anticancer Drug Screen. Data for the bub3 strain (AID 167); conditions: S. cerevisiae bub3 mutant strain, active compounds read high
Summary of the method: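 Growth of a checkpoint-deficient yeast mutant is measured after compound exposure. Values represent inhibition relative to vehicle.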

[6] = NCI Yeast Anticancer Drug Screen. Data for the wt2 strain (AID 169);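 further: 0% = growth of vehicle-treated yeast cultures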; conditions: S. cerevisiae wt2 strain growth inhibition, active compounds read high
Summary of the method: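 The panel's yeast strains carry defined changes in DNA repair or cell cycle genes. Each strain is grown with compound, and growth loss is scored relative to vehicle.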

[7] = NCI Yeast Anticancer Drug Screen. Data for the sgs1 strain (AID 173);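 further: 0% = growth of vehicle-only control cultures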; conditions: S. cerevisiae sgs1 mutant, active compounds read high
Summary of the method: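 Vehicle-treated cultures served as reference for growth inhibition of a yeast strain altered in DNA damage repair or cell cycle control after compound exposure.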

[8] = NCI Yeast Anticancer Drug Screen. Data for the mlh1 rad18 strain (AID 175); conditions: S. cerevisiae mlh1 rad18 strain growth inhibition, active compounds read high
Summary of the method: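 Inhibition values reflect reduced growth of mutant yeast versus vehicle-treated controls following compound exposure; the mutations affect DNA damage repair.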

[9] = NCI Yeast Anticancer Drug Screen. Data for the rad18 strain (AID 177); conditions: S. cerevisiae rad18 mutant growth inhibition, active compounds read high
Summary of the method: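 Steps: expose repair-mutant yeast to compound; measure growth; express as inhibition relative to vehicle control.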

[10] = NCI Yeast Anticancer Drug Screen. Data for the rad52 strain (AID 147);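 further: 0% = growth of vehicle-treated control cultures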; conditions: S. cerevisiae rad52 mutant growth inhibition, active compounds read high
Summary of the method: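 Inhibition of yeast growth, referenced to vehicle controls, was the measured output for a strain with defective DNA damage repair.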

[11] = NCI Yeast Anticancer Drug Screen. Data for the wt1 strain (AID 149);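 further: 0% = growth of vehicle-treated wt1 cultures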; conditions: S. cerevisiae wt1 strain (SPY 50644) growth inhibition, active compounds read high
Summary of the method: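 Readout: yeast growth inhibition, normalised to vehicle controls, in the wt1 strain exposed to test compounds.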

[12] = NCI Yeast Anticancer Drug Screen. Data for the rad50EPP+ strain (AID 151);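 further: 0% = growth of vehicle-treated control cultures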; conditions: S. cerevisiae rad50 mutant strain, active compounds read high
Summary of the method: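 Genetically defined yeast (rad50EPP+, DNA damage repair alteration) is grown with compound, and inhibition of growth is expressed relative to vehicle-treated controls.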

[13] = NCI Yeast Anticancer Drug Screen. Data for the rad50 strain (AID 155);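 further: 0% = growth of vehicle-only cultures of the same strain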; conditions: S. cerevisiae rad50 strain growth inhibition, active compounds read high
Summary of the method: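 Compounds were tested on a yeast strain with an engineered DNA damage repair alteration; the reported value is growth inhibition normalised to vehicle treatment.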

[14] = NCI Yeast Anticancer Drug Screen. Data for the cln2 rad14 strain (AID 165);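 further: 0% = growth equal to vehicle treated cultures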; conditions: S. cerevisiae cln2 rad14 strain, active compounds read high
Summary of the method: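 Test compounds were added to cln2 rad14 yeast cultures; inhibition of growth was then determined by comparison with vehicle treatment.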

[15] = NCI Yeast Anticancer Drug Screen. Data for the mlh1 strain (AID 171);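 further: 0% = growth of vehicle-treated control cultures of the same strain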; conditions: S. cerevisiae mlh1 strain growth inhibition, active compounds read high
Summary of the method: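 Inhibition values reflect reduced yeast growth in the presence of compound, referenced to vehicle controls, using a strain chosen for its alteration in DNA repair or cell cycle control.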

[16] = at 5.0 µM (retest, dose inferred, filed as 0.5)
[17] = at 50.0 µM (retest, dose inferred, filed as 5.0)

Measured: growth inhibition

O=C1C(CCSc2ccccc2)C(=O)N(c2ccccc2)C1c1ccccc1 (stereo not drawn)
inactive: [2]; at 1.2 µM -4% | [2]; at 3.7 µM -21% | [2]; at 11.0 µM 2% | [3]; [16] -3% | [4]; at 1.2 µM -8% | [4]; at 3.7 µM 2% | [4]; at 11.0 µM 48% | [5]; at 1.2 µM 7% | [5]; at 3.7 µM 20% | [5]; [16] 25% | [5]; at 11.0 µM 46% | [6]; at 1.2 µM -5% | [6]; at 3.7 µM -4% | [6]; at 11.0 µM 22% | [7]; at 1.2 µM 7% | [7]; at 3.7 µM 15% | [7]; at 11.0 µM 44% | [8]; [16] 44% | [9]; at 1.2 µM -15% | [9]; at 3.7 µM -3% | [9]; at 11.0 µM 24%
active: [1]; at 100.0 µM 90% | [2]; at 33.0 µM 93% | [2]; at 100.0 µM 87% | [3]; [17] 99% | [3]; at 50.0 µM 92.3% | [4]; at 33.0 µM 95% | [4]; at 100.0 µM 85% | [5]; at 33.0 µM 96% | [5]; [17] 98% | [5]; at 50.0 µM 90.7% | [5]; at 100.0 µM 88% | [6]; at 33.0 µM 95% | [6]; at 100.0 µM 90% | [7]; at 33.0 µM 96% | [7]; at 100.0 µM 87% | [8]; [17] 87% | [8]; at 50.0 µM 90.2% | [9]; at 33.0 µM 95% | [9]; at 100.0 µM 89%

CC1=NN(C(=O)c2ccccc2O)C(=O)/C1=C/c1ccco1
inactive: [10]; at 1.2 µM 1% | [10]; at 3.7 µM 16% | [11]; at 1.2 µM 21% | [11]; at 3.7 µM 30% | [12]; at 1.2 µM 9% | [12]; at 3.7 µM 45% | [12]; at 11.0 µM 49% | [12]; at 33.0 µM 48% | [13]; at 1.2 µM -3% | [13]; at 3.7 µM 17% | [13]; [16] 11% | [13]; at 11.0 µM 64% | [1]; at 1.2 µM -4% | [1]; at 3.7 µM 2% | [1]; [16] 19% | [2]; at 1.2 µM -1% | [2]; at 3.7 µM 15% | [2]; at 11.0 µM 69% | [3]; [16] 2% | [4]; at 1.2 µM 6% | [4]; at 3.7 µM 7% | [14]; [16] 28% | [5]; at 1.2 µM 40% | [5]; at 3.7 µM 52% | [5]; [16] 43% | [6]; at 1.2 µM 11% | [6]; at 3.7 µM 31% | [15]; at 1.2 µM 12% | [15]; at 3.7 µM 32% | [7]; at 1.2 µM 7% | [7]; at 3.7 µM 44% | [7]; at 11.0 µM 67% | [8]; [16] 27% | [9]; at 1.2 µM 0% | [9]; at 3.7 µM 17% | [9]; at 11.0 µM 48%
active: [10]; at 11.0 µM 76% | [10]; at 33.0 µM 92% | [10]; at 100.0 µM 96% | [11]; at 11.0 µM 70% | [11]; at 33.0 µM 90% | [11]; at 100.0 µM 95% | [12]; at 100.0 µM 93% | [13]; at 33.0 µM 89% | [13]; [17] 89% | [13]; at 50.0 µM 87.5% | [13]; at 100.0 µM 95% | [1]; at 11.0 µM 75% | [1]; at 33.0 µM 91% | [1]; [17] 93% | [1]; at 50.0 µM 87.2% | [1]; at 100.0 µM 96% | [2]; at 33.0 µM 89% | [2]; at 100.0 µM 96% | [3]; [17] 90% | [3]; at 50.0 µM 87.3% | [4]; at 11.0 µM 81% | [4]; at 33.0 µM 91% | [4]; at 100.0 µM 95% | [14]; [17] 90% | [14]; at 50.0 µM 83.5% | [5]; at 11.0 µM 91% | [5]; at 33.0 µM 95% | [5]; [17] 94% | [5]; at 50.0 µM 87% | [5]; at 100.0 µM 97% | [6]; at 11.0 µM 80% | [6]; at 33.0 µM 92% | [6]; at 100.0 µM 96% | [15]; at 11.0 µM 71% | [15]; at 33.0 µM 89% | [15]; at 100.0 µM 96% | [7]; at 33.0 µM 85% | [7]; at 100.0 µM 92% | [8]; [17] 94% | [8]; at 50.0 µM 82.5% | [9]; at 33.0 µM 86% | [9]; at 100.0 µM 94%
